Values without a mark were called inactive.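 How the source made its calls: active means unnormalized dose curve rising to cross level 40 at or below the top tested dose; inconclusive means flat fit at moderately raised activity, or poor fit; inactive means the rest.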

The experiment can be described thus: miR-27b level by RT-PCR, dose response, miR-122 / miR-27b project, Huh7 cells, cherry-pick, activator set (AID 720492). As to conditions: Huh7 miR-27b levels, qRT-PCR, 48 h; series mostly up to 35 µM; miR-27b level change (relative expression (fold, unnormalized)): at the top concentration. For orientation: In qPCR the cycle at which signal appears reflects the starting amount.
As to `CCCC#Cc1ccc2c(c1)O[C@H](CN(C)C(=O)COC)[C@H](C)CN([C@@H](C)CO)S2(=O)=O`, the “miR-27b level change (relative expression (fold, unnormalized))” value is 0.45.
With `C/C=C/c1cnc2c(c1)C(=O)N([C@@H](C)CO)C[C@H](C)[C@H](CN(C)S(=O)(=O)c1ccc(OC)cc1)O2`, the “miR-27b level change (relative expression (fold, unnormalized))” value is 1.02.
`CN1C(=O)c2cc(NC(=O)c3cccc(F)c3)ccc2OC[C@H]2O[C@H](CC(=O)O)CC[C@@H]21`: the “miR-27b level change (relative expression (fold, unnormalized))” value is 1.69.
For the compound `COCC(=O)N(C)C[C@H]1Oc2cc(-c3ccccc3F)ccc2S(=O)(=O)N([C@@H](C)CO)C[C@H]1C`, the “miR-27b level change (relative expression (fold, unnormalized))” value is 0.955.
On to `C[C@H]1CN([C@@H](C)CO)C(=O)c2cc(C#Cc3ccccc3F)cnc2O[C@@H]1CN(C)C(=O)C1CCCCC1`, for which the “miR-27b level change (relative expression (fold, unnormalized))” value was 0.511.
The result for `C[C@H]1CN([C@@H](C)CO)C(=O)c2cc(-c3ccc(C#N)cc3)cnc2O[C@H]1CN(C)Cc1cncnc1` reads 0.64; that for `C[C@H]1CN([C@@H](C)CO)S(=O)(=O)c2ccc(C#Cc3ccncc3)cc2O[C@@H]1CN(C)C(=O)C1CCOCC1`, 0.367.
`CN1C(=O)c2cc(NC(=O)c3cccc(F)c3)ccc2OC[C@H]2O[C@@H](CC(=O)O)CC[C@H]21`: the “miR-27b level change (relative expression (fold, unnormalized))” value is 0.814.
To `C[C@@H]1CN([C@H](C)CO)S(=O)(=O)c2ccc(C#Cc3ccncc3)cc2O[C@@H]1CN(C)C(=O)C1CCOCC1` belongs 0.443; to `Cc1cccc(NC(=O)Nc2ccc3c(c2)C(=O)N(C)[C@@H]2CC[C@@H](CC(=O)NCc4ccccc4Cl)O[C@H]2CO3)c1`, 0.77.
The result for `COCC(=O)N(C)C[C@H]1Oc2cc(-c3ccccc3F)ccc2S(=O)(=O)N([C@H](C)CO)C[C@H]1C` reads 0.891.
As to `COCC(=O)N(C)C[C@H]1Oc2cc(-c3ccc(C#N)cc3)ccc2S(=O)(=O)N([C@H](C)CO)C[C@H]1C`, the “miR-27b level change (relative expression (fold, unnormalized))” value was 0.697.
With `CN1C(=O)c2cc(NC(=O)c3cccc(F)c3)ccc2OC[C@@H]2O[C@@H](CC(=O)O)CC[C@@H]21`, the “miR-27b level change (relative expression (fold, unnormalized))” value is 1.95.
`CNC[C@@H]1Oc2cc(C#CC3CCCCC3)ccc2S(=O)(=O)N([C@@H](C)CO)C[C@@H]1C`: the “miR-27b level change (relative expression (fold, unnormalized))” value is 0.787.
To `C[C@H]1CN([C@@H](C)CO)C(=O)c2cc(C#Cc3ccccc3F)cnc2O[C@H]1CN(C)C(=O)C1CCCCC1` belongs 0.998.
With `CN1C(=O)c2cc(NC(=O)c3cccc(F)c3)ccc2OC[C@@H]2O[C@H](CC(=O)O)CC[C@@H]21`, the “miR-27b level change (relative expression (fold, unnormalized))” value is 1.47.
As to `CN1C(=O)c2cc(NC(=O)c3cccc(F)c3)ccc2OC[C@@H]2O[C@H](CC(=O)O)CC[C@H]21`, the “miR-27b level change (relative expression (fold, unnormalized))” value was 0.888.
To `COCC(=O)N(C)C[C@H]1Oc2cc(C#Cc3cccnc3)ccc2S(=O)(=O)N([C@@H](C)CO)C[C@H]1C` belongs 0.748; to `C[C@@H]1CN([C@@H](C)CO)S(=O)(=O)c2ccc(C#Cc3ccncc3)cc2O[C@@H]1CN(C)C(=O)C1CCOCC1`, 0.541.
To `CN1C(=O)c2cc(NC(=O)c3cccc(F)c3)ccc2OC[C@H]2O[C@@H](CC(=O)O)CC[C@@H]21` belongs 0.548.
To `CO[C@@H]1CN(C)C(=O)c2cc(NS(=O)(=O)c3ccc(Oc4ccccc4)cc3)ccc2OC[C@H](C)NC[C@@H]1C` belongs 1.39.

(Values after PubChem BioAssay AID720492 (Broad Institute, 2013).)
